Compounds with a hit are over-represented: about 17% of the library has one in this group of screens.
TDP1 cell CPT – DT40-hTDP1 cell growth loss with CPT. chicken DT40 Tdp1-/-;hTDP1 cells + 20 nM CPT, ATP luminescence, 48 h. Potency, µM (series often up to 46.2 µM), usual class: inhibitors. 12% of 420,000 active. AID 686979; also: nearly all actives have a fitted effect of over 55% in size
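Chicken DT40 Tdp1-/- cells complemented with human TDP1, 400 cells/well, exposed to compounds plus 20 nM camptothecin for at least 48 h at 37 C; viability read as ATP content by CellTiter-Glo luminescence.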
TDP1 cell noCPT – qHTS for Inhibitors of human tyrosyl-DNA phosphodiesterase 1 (TDP1): qHTS in cells in absence of CPT | Potency, µM (top dose mostly 46.2 µM), actives largely listed as inhibitors | 15% of 420,000 active | AID 686978, 2013 | DT40 Tdp1-/- hTDP1 cells, no CPT, ATP luminescence, 48 h; also: nearly all actives have a fitted effect of over 55% in size
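Growth kinetics read by CellTiter-Glo luminescence after ≥48 hr at 37 °C. Cells: DT40 Tdp1-/- stably carrying human TDP1, 400 per well, compound exposure in the absence of CPT (DMSO vehicle).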
TDP1 block – blocks human tyrosyl-DNA phosphodiesterase 1; Q9NUW8; recombinant TDP1, AlphaScreen DNA substrate cleavage; Potency, µM (series often up to 130 µM), most hits filed as inhibitors; 0.28% of 350,000 active; also: nearly all actives have a fitted effect of over 40% in size
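Compounds were preincubated with Tdp1 (1 nM final) for 15 min at room temperature before substrate (15 nM final) started a 5 min reaction; beads (10 ug/ml final) were then added for 10 min before AlphaScreen detection.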
ClpP mod – qHTS Assay for Activators of ClpP | ATP-dependent Clp protease proteolytic subunit (Bacillus subtilis (strain 168)), P80244 | purified B. subtilis ClpP, FRET peptide cleavage, 20 min | Potency, µM (titrated, usually from 57.5 µM) | 1.9% of 340,000 active; active = well fitted falling curve with a large enough effect; inconclusive = small, poorly fitted or top-dose-only effect; inactive = no such curve, though single readings can be large or run the other way; also: the source files actives as falling curves though it sought activators and does not explain the sign; nearly all actives have a fitted effect of over 65% in size
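FRET quenching reversal measured ClpP activation: 10 microg/mL B. subtilis ClpP at pH 8 with the FRET-FV decapeptide, read at 430 nm after 320 nm excitation. The 20-min minus 0-min signal was scaled between DMSO/no-enzyme wells and ADEP (5.8 microM final).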
Large screens that a line does not name were inactive; ! = not confirmed by another sample. Unless noted, calls follow the shape of the dose curve; as a rule, active = well fitted curve in the direction sought with a large enough effect; inconclusive = small, poorly fitted or top-dose-only effect, or another doubt; inactive = no such curve, though single readings can be large; an effect the other way counts as inactive or inconclusive.

OCCN1CCN(c2ncnc3c2ncn3[C@H]2CN(Cc3ccc(-c4ccccc4)cc3)C[C@@H](CO)O2)CC1	TDP1 cell CPT 5.2µM, TDP1 cell noCPT 6.5µM (no result: TDP1 block)
O=C(c1ccccn1)N(Cc1ccco1)C1(C(=O)Nc2ccc(Br)cc2)CCCCC1	TDP1 cell CPT 16.4µM, TDP1 cell noCPT 23.1µM (no result: TDP1 block)
Cc1ccc(S(=O)(=O)CCC(=O)N(CCN2CCOCC2)c2nc3ccccc3s2)cc1	TDP1 cell CPT 20.6µM, TDP1 cell noCPT 16.4µM
CN(C)c1ccc(NC(=O)CSc2nc(N)c(C(=O)Nc3ccc(N(C)C)cc3)s2)cc1	TDP1 cell CPT 10µM, TDP1 cell noCPT 13µM
Cc1ccc2oc(=O)c3c4cc(O)c(O)c(C)c4oc3c2c1	none (no result: TDP1 cell CPT, TDP1 cell noCPT, ClpP mod)
Oc1ccc(Oc2ccc3c(C(F)(F)F)cc(C(F)(F)F)nc3n2)cc1	TDP1 cell CPT 14.6µM, TDP1 cell noCPT 18.4µM
CCOc1ccc(/C=N/NC(=O)c2cc3c(OC)cc(OC)cc3[nH]2)cc1OC	TDP1 cell CPT 13µM, TDP1 cell noCPT 16µM (no result: TDP1 block)
Cc1ccc2c(c1)S(=O)(=O)N(C)C(c1ccccc1)=C2	TDP1 cell CPT 18.4µM, TDP1 cell noCPT inconclusive (no result: TDP1 block)
O=c1[nH]nc(SCc2ccccc2)c(=O)[nH]1	none
CN(C)S(=O)(=O)Nc1ccc(Cc2ccncc2)cc1	none (no result: TDP1 block)
Cc1c2cnn(CC(=O)NCc3ccccc3)c(=O)c2c(C)n1Cc1cccc(Cl)c1	TDP1 cell CPT 4.6µM, TDP1 cell noCPT 3.3µM
CC(=O)c1cccc(NC(=O)Cn2nc(C)n3cccc3c2=O)c1	TDP1 cell noCPT 16.4µM
CC1(C)CC(=O)C2=C(C1)Nc1ccccc1NC2c1cc(Cl)ccc1O (stereo unspecified)	TDP1 cell CPT 18µM, TDP1 cell noCPT 23µM
Cc1nnc(NC(=O)CSc2ccccc2N)s1	none
CC1CCN(S(=O)(=O)c2ccc3c(ccn3CC(=O)NCc3ccccc3F)c2)CC1	TDP1 cell CPT 21µM, TDP1 cell noCPT inconclusive
COc1ccc(S(=O)(=O)N(C)C[C@H]2Oc3ncc(Br)cc3C(=O)N([C@@H](C)CO)C[C@@H]2C)cc1	TDP1 cell CPT inconclusive, TDP1 cell noCPT 12µM (no result: TDP1 block)
CCc1nc2c(OCC(=O)c3ccc(F)cc3)cccn2c1N(C)C(=O)COc1ccccc1	TDP1 cell CPT inconclusive, TDP1 cell noCPT 21µM (no result: TDP1 block)
CCN(Cc1ccccc1)c1ncnc2c1cnn2-c1ccc(F)cc1	TDP1 cell noCPT inconclusive, ClpP mod inconclusive
COC(=O)C1=C(C(=O)OC)[C@@H]2N(Cc3ccccc3)c3ccccc3[C@@]23C[C@@H](C(=O)OC)N(C(C)=O)C3=N1	TDP1 cell CPT inconclusive, TDP1 cell noCPT inconclusive
Cc1ccnc2ccc(-c3nc4ccccc4o3)cc12	TDP1 cell CPT 21µM, TDP1 cell noCPT 10µM, ClpP mod 35µM!
Cc1ccc(Nc2sc(C(=O)c3ccccc3)c(N)c2C(N)=O)cc1	TDP1 cell CPT inconclusive, TDP1 cell noCPT inconclusive
COc1cccc(N2CCN(c3nc(C)cc(C)c3C#N)CC2)c1	TDP1 cell noCPT inconclusive (no result: TDP1 block)
COc1ccc(C=NNc2ccc([N+](=O)[O-])cn2)cc1	none (no result: TDP1 block, ClpP mod)
O=C(COc1cccc2c1CCNC2=O)Nc1cccc(C(F)(F)F)c1	TDP1 cell CPT 8.2µM, TDP1 cell noCPT 16µM
O=S(=O)(c1ccc(Br)cc1)N1CCN(c2ccc3nnc(-c4ccccc4)n3n2)CC1	TDP1 cell CPT 18µM, TDP1 cell noCPT 21µM
O=C(CCN1C(=O)/C(=C/c2ccccc2Cl)SC1=S)NN1CCOCC1	TDP1 cell CPT inconclusive, TDP1 cell noCPT inconclusive
CCOC(=O)c1ccc(NC(=O)C2CCCN(c3ncnc4onc(C)c34)C2)cc1 (stereo unspecified)	TDP1 cell CPT 13µM, TDP1 cell noCPT 15µM
O=C(NCCN1CCOCC1)C1(C(F)(F)F)CC(CCCO)CCCO1 (stereo unspecified)	none (no result: TDP1 cell CPT, TDP1 cell noCPT, ClpP mod)
